Among all 320,000 compounds or so, about 1,300 (0.41%) were called active. Another 3% or so got no clear call; they are omitted. How the calls were made is not given here. Only a sample is shown. Entries with a potency or affinity are not part of this list.
Test: growth inhibition of non-replicating M. tuberculosis (AID 488890);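 further: plate controls were DMSO cells for no effect and high antibiotic wells for full effect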
Details: Mycobacterium tuberculosis non-replicating, at 25 µM, stronger effect = higher value

Row | Structure (SMILES) | inhibition
1 | CCc1cc2cccc(C)c2nc1SCC(=O)NNC(=O)c1ccco1 | -10.6%
2 | C=CCn1c(O)c(C(C)=Nc2ccc(NC(C)=O)cc2)c(=O)[nH]c1=O | -9.1%
3 | C=CCn1c(O)c(C(C)=Nc2ccc(C(=O)O)cc2)c(=O)[nH]c1=O | 6.37%
4 | O=C(Nc1ccc(Cl)c(Cl)c1)C1=Cc2ccccc2OC1 | 58%
5 | O=S(=O)(Nc1ccc(Cl)c(Cl)c1)N1CCOCC1 | -2.78%
6 | COc1ccc(S(=O)(=O)N2CCCCCC2)cc1NC(=O)CN1C(=O)CNC1=O | 13.3%
7 | CCNC(=O)C(=O)NCC(c1cccs1)S(=O)(=O)c1ccc(C)cc1 (stereo not drawn) | 2.12%
8 | CN(C)c1cc[n+](CC(=O)Nc2ccc(Cl)cc2)cc1 | 9.15%
9 | O=c1c2cc(Br)ccc2nc(-c2ccccc2)n1O | 78.6%
10 | CCc1nc2ccc(Br)cc2c(=O)n1-c1ccccc1C(F)(F)F | 26.9%
11 | COc1ccccc1-c1nc2cc(Cl)ccc2c(=O)n1O | 9.28%
12 | O=C(O)c1ccccc1-c1nc2cc(Cl)ccc2c(=O)n1O | -1.37%
13 | O=C(OCn1nnc2ccccc2c1=O)c1ccc(S(=O)(=O)N2CCOCC2)cc1 | 33.4%
14 | Cc1nn(-c2ccccc2)c(C)c1NC(=O)COC(=O)c1ccccc1OC(F)F | 9.15%
15 | COc1ccc(NC(=O)C(c2ccccc2)c2ccccc2)c(OC)c1 | -2.93%
16 | Nc1nc2nc(SCC(=O)N3CCCc4ccccc43)[nH]c2c(=O)[nH]1 | 0.84%
17 | CN(C)CCn1c2c(c(SCC(=O)Nc3ccc4c(c3)OCCO4)nc1=O)CCC2 | -16.4%
18 | CC1CCN(C(=O)COC(=O)c2cc(Cl)cc(Cl)c2N)CC1 | 78.5%
19 | O=C(COC(=O)c1ccc(Br)cc1)NC1CCCC1 | 46.5%
20 | O=C(OCCCN1C(=O)c2ccccc2C1=O)c1ccco1 | 10.6%
21 | O=C(CNC(=O)c1ccc(Br)o1)NC1CCCCCC1 | -0.81%
22 | Cc1ccc(C(=O)OCC(=O)NC2CCCCC2)o1 | 36.7%
23 | O=C(OCCN1C(=O)c2ccccc2C1=O)c1ccco1 | 15.3%

Row | Structure (SMILES) | inhibition
24 | O=C(COC(=O)c1cc([N+](=O)[O-])ccc1Cl)NC1CCCC1 | 73.8%
25 | Nc1c(Cl)cc(Cl)cc1C(=O)OCC(=O)N1CCOCC1 | 17.1%
26 | CCc1ccc(CNC(=O)CN2C(=O)COc3ccccc32)cc1 | 14.8%
27 | COc1ccc(S(=O)(=O)N2CCCC2CNC(=O)C(=O)NCc2ccc3c(c2)OCO3)cc1 (stereo not drawn) | 10.3%
28 | COC(=O)CCC(=O)OC1(C)C(=O)C=C2C=C(C3CC3)N(C3CCCC3)C=C2C1=O (stereo not drawn) | 21.8%
29 | NC1=NC(=O)/C(=C/c2ccc(-c3ccc(S(N)(=O)=O)cc3)o2)S1 | -4.9%
30 | Cc1ccc2c(C(=O)CN3CCN(C(=O)c4ccco4)CC3)c(C)[nH]c2c1 | 14%
31 | O=C(NC1CCCCC1)C(c1cccnc1)N(C(=O)c1ccc(Cl)nc1)C1CCCCC1 (stereo not drawn) | 20.7%
32 | O=C(NC(=S)Nc1ccc2[nH]c(=O)[nH]c2c1)c1ccccc1[N+](=O)[O-] | -4.02%
33 | CCNC(=O)CSc1nnc(-c2ccccc2)n1-c1ccc(OCC)cc1 | 12%
34 | O=C1CSC(=Nc2cccc([N+](=O)[O-])c2)N1 | 17.5%
35 | O=C(COC(=O)c1ccc([N+](=O)[O-])o1)NCCCc1ccccc1 | 73.4%
36 | O=C(OCC(=O)N1CCCC1)c1cccc(Br)c1 | 67.8%
37 | O=C(OCC(=O)N1CCCC1)c1cc([N+](=O)[O-])ccc1Cl | 67.6%
38 | O=C(COC(=O)c1ccc(Br)o1)NCCNC(=O)COC(=O)c1ccc(Br)o1 | 0.38%
39 | Nc1cccc(CP(=O)(c2ccccc2)c2ccccc2)c1 | 1.01%
40 | COc1cc(NC(=O)c2ccccc2-n2cnnn2)cc(OC)c1 | 10.3%
41 | COc1ccc(C2C(C(C)=O)=C(O)C(=O)N2c2ccc(Br)cc2)cc1 (stereo not drawn) | 29.9%
42 | COC(=O)c1ccc(CSc2nnc(-c3ccncc3)n2Cc2ccccc2)o1 | 12.6%
43 | COC(=O)CSc1nnc(-c2ccncc2)o1 | -0.32%
44 | Cc1ccc(OCC(=O)OC(C)C(=O)NC2CCCCC2C)cc1C (stereo not drawn) | 65.7%
45 | Cc1c(C(=O)NCc2ccccc2CN2CCCC2)oc2ccc(F)cc12 | 42%
46 | COc1ccc(OC)c(NC(=O)c2nc3ccccc3s2)c1 | -0.73%

Row | Structure (SMILES) | inhibition
47 | Cc1nc(C)c(C(=O)Nc2ccccc2)s1 | -13.4%
48 | O=C(NCc1ccccc1)c1nc2ccccc2s1 | 79.5%
49 | Cc1nc(Cl)sc1C(=O)Nc1ccccc1 | -6.17%
50 | COc1ccc(NC(=O)Nc2nc3ccccc3s2)cc1 | -4.36%
51 | O=C(NCc1ccco1)c1cccnc1-c1nc2ccccc2s1 | 27.7%
52 | CN(C(=O)COC(=O)CSc1cc(Cl)ccc1Cl)c1c(N)n(Cc2ccccc2)c(=O)[nH]c1=O | 7.95%
53 | COc1ccc(CC2C(=O)OC(C)(C)OC2=O)c(Cl)c1OC | -14.3%
54 | CCCC1=C(C(=O)OCC)C(c2cccnc2)n2nc(C)nc2N1 (stereo not drawn) | -11.9%
55 | COCCn1c(=O)c2c(nc3n2CC(C)CN3CCc2ccccc2)n(C)c1=O (stereo not drawn) | 22.9%
56 | Cc1[nH]c(=O)[nH]c(=O)c1S(=O)(=O)N1CCN(c2ccccc2F)CC1 | -5.44%
57 | COc1ccc(OC)c(C(=O)c2oc3ccccc3c2NC(C)=O)c1 | -5.83%
58 | CCOC(=O)c1sc(=S)n(-c2ccc3c(c2)OCO3)c1N | 1.96%
59 | N/C(=N\OC(=O)c1ccc(Cl)cc1)c1ccccn1 | 28.3%
60 | N/C(=N\OC(=O)c1ccccc1Cl)c1ccccn1 | -3.97%
61 | N/C(=N\OC(=O)c1ccccc1Cl)c1cccc([N+](=O)[O-])c1 | 66.7%
62 | N/C(=N\OC(=O)c1ccc(Cl)cc1)c1ccc(Cl)cc1 | 69.9%
63 | C=CCOC(=O)c1cn(CC)c2nc(C)ccc2c1=O | -10.5%
64 | CCOC(=O)C1(Cc2cccc(Cl)c2)CCCN(C(=O)c2ccoc2C)C1 (stereo not drawn) | 33.8%
65 | CCOC(=O)NC(CC(=O)O)c1ccc(OC)cc1 (stereo not drawn) | -4.02%
66 | CCn1c(C)nc2cc(C(=O)N/N=C/c3ccc(N4CCOCC4)cc3)ccc21 | 33%
67 | c1ccc2c(c1)CC(N1CCCCC1)c1ccccc1S2 (stereo not drawn) | 72.9%
68 | CN1CCN(C2Cc3ccccc3Sc3ccc(Cl)cc32)CC1 (stereo not drawn) | 76.8%
69 | CCOC(=O)C1(Cc2ccc(OC)cc2)CCN(C(=O)c2cncs2)CC1 | -27.1%

Row | Structure (SMILES) | inhibition
70 | CCOC(=O)c1ccc(NC(=O)NCc2ccncc2)cc1 | 15.4%
71 | CCc1ccc(N2C(=O)c3cc(N4CCOCC4)c([N+](=O)[O-])cc3C2=O)cc1 | 1.14%
72 | O=[N+]([O-])c1ccc(CSc2nnc3ccccn23)cc1 | 1.79%
73 | CCc1ccc(NC(=O)CCCn2nc(CC)n3c(cc4occc43)c2=O)cc1 | 21.1%
74 | CSc1ccc(CCNC(=O)CCc2nnc3ccc(N4CCC5(CC4)OCCO5)nn23)cc1 | 11.6%
75 | COc1ccccc1-c1nc2ccc(Cl)cc2c(=O)n1O | 11.4%
76 | Cc1nc2ccc([N+](=O)[O-])cc2c(=O)n1Cc1ccc(Cl)cc1 | -5.97%
77 | Cc1ccc(-c2nc3ccc(Cl)cc3c(=O)n2O)cc1 | 69.6%
78 | Nn1c(-c2ccccc2)nc2cc(Cl)ccc2c1=O | -0.74%
79 | Cc1nc2ccc([N+](=O)[O-])cc2c(=O)n1Cc1ccc(Br)cc1 | -9.44%
80 | Cc1nc2ccc(Cl)cc2c(=O)n1-c1ccc([N+](=O)[O-])cc1 | 36.5%
81 | O=C(Nn1c(-c2ccc(Br)cc2)nc2ccccc2c1=O)c1ccc([N+](=O)[O-])cc1 | 20.4%
82 | O=c1c2ccccc2nc(-c2ccc([N+](=O)[O-])cc2)n1-c1ccccc1 | -1.75%
83 | CCCNC(=O)c1ccc(Cn2c(=S)[nH]c3c([nH]c4ccc(OC)cc43)c2=O)cc1 | -43.9%
84 | CC1Cc2cc(S(=O)(=O)N3CCN(c4ccccc4F)CC3)ccc2N1C(=O)C1CC1 (stereo not drawn) | 31.8%
85 | CC1Sc2ccc(S(=O)(=O)CCC(=O)N3CCN(c4ccccc4)CC3)cc2NC1=O (stereo not drawn) | 12.1%
86 | COC(=O)C1=C(C)NC(=O)CC1c1cc2c(cc1Br)OCO2 (stereo not drawn) | -0.49%
87 | Cc1ccccc1C(=O)N1CCN(c2ncccn2)CC1 | -10.1%
88 | CCOC(=O)c1ccc(S(=O)(=O)NC2CC2)cc1 | 0.31%
89 | COc1ccc(COC(=O)CN2C(=O)NC3(CC(C)CC(C)(C)C3)C2=O)cc1F (stereo not drawn) | 7.47%
90 | CC(C)C[C@H](NC(=O)c1nc[nH]c1C(=O)NCCCCCN)C(=O)OCc1ccccc1 | 18.5%
91 | CCN(CC(=O)Nc1ccc(OC)cc1)C(=O)c1cc2c(s1)CCCCC2 | 12.4%
92 | CSc1nnc(SCC(=O)Nc2ccc3[nH]c(=O)[nH]c3c2)s1 | -17%

Row | Structure (SMILES) | inhibition
93 | COc1ccccc1NC(=O)CN1C(=O)COc2ccc(S(=O)(=O)N3CCC(C)CC3)cc21 | 9.4%
94 | O=S(=O)(c1cccc2nsnc12)N1CCc2ccccc2C1 | 3.1%
95 | CC1CCCN(CCOCCSc2ccccc2)C1 (stereo not drawn) | 13.4%
96 | Clc1ccc(SCCCN2CCCCC2)cc1 | 5.39%
97 | COc1ccc(S(=O)(=O)N2CCCC(C(=O)NC3CCCCC3)C2)cc1 (stereo not drawn) | -6.21%
98 | CCOC(=O)CN(C#N)c1nc(C)cc(C)n1 | 1.75%
99 | COC(=O)CN(C#N)c1nc(OC)nc(N(C)C)n1 | 2.2%
100 | O=C(COc1cccc2ccccc12)Nc1cc(Cl)ccc1C(=O)O | 69.4%
101 | CN(c1cccc(Cl)c1)S(=O)(=O)c1cccc(C(=O)Nc2nc3ccccc3[nH]2)c1 | 7.4%
102 | COc1ccc(C(=O)Nc2nc3ccccc3[nH]2)cc1OC | 22.2%
103 | O=C(COc1ccccc1C(=O)O)Nc1cccc2ccccc12 | 15.8%
104 | CCOc1ccccc1OCC(=O)Nc1nc2ccccc2[nH]1 | 34.2%
105 | O=C(COc1ccccc1)Nc1nc2ccccc2[nH]1 | 75.5%
106 | CCOc1ccccc1OCCCC(=O)Nc1nc2ccccc2[nH]1 | 12.7%
107 | COc1ccc(Cl)cc1C(=O)Nc1nc2ccccc2[nH]1 | 62.4%
108 | CCN(CC)S(=O)(=O)c1ccc(NC(=O)c2cccs2)cc1 | -5.05%
109 | O=C(COc1ccccc1C(=O)Nc1ccccc1)c1ccc(F)cc1 | 2.88%
110 | Cc1sc(NC(=O)C2CSC3(C)CCC(=O)N23)nc1-c1ccc(F)cc1 (stereo not drawn) | 23.3%
111 | CNC(=O)C1CCC(=O)N1Cc1ccccc1Cl (stereo not drawn) | -5.58%
112 | Cc1[nH]c2ccccc2c1CC#N | -7.72%
113 | COC(=O)CNC(=O)COC(=O)/C=C/c1cccs1 | -8.45%

From PubChem BioAssay AID488890 (Southern Research Specialized Biocontainment Screening …, 2010)
